# Experimental data published in PubChem BioAssay (NCATS).
# Inconclusive results are not listed. A number with no mark means an inactive call. The source made the active and inactive calls. The call rests on the fitted dose curve; in most records, active means well fitted cell-killing curve with a large enough effect; inconclusive means small, poorly fitted or top-dose-only effect, or effect the other way; inactive means flat fitted curve, though single readings scatter.
# Tested on: C33A
# Assay: Primary qHTS to identify gynecologic anti-cancer compounds using libraries of approved drugs and bioactive compounds (AID 1345084); further: nearly all actives have a fitted effect of over 55% in size
# Details: Gynecologic cancer cell panel viability, ATPlite luminescence, 48 h; series mostly up to 57.5 µM; activity change, negative = cytotoxicity: at the top concentration
# Procedure, shortened: (§1)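 Cytotoxicity screen measuring ATP content by luciferase luminescence. Each compound is applied at five concentrations for 48 h at 37 C with 5% CO2.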
# On the % scale 0 is the no-effect control and ±100 the full control effect; potency means the concentration at half of the fitted maximal effect.
row,Structure (SMILES),"activity change, negative = cytotoxicity [%]"
1,CC[C@H]1OC(=O)[C@H](C)[C@@H](O[C@H]2C[C@@](C)(OC)[C@@H](O)[C@H](C)O2)[C@H](C)[C@@H](O[C@@H]2O[C@H](C)C[C@H](N(C)C)[C@H]2O)[C@](C)(O)C[C@@H](C)/C(=N/OCOCCOC)[C@H](C)[C@@H](O)[C@]1(C)O,13.2
2,C[C@@H](O[C@H]1OCCN(Cc2n[nH]nc2CN(C)C)[C@H]1c1ccc(F)cc1)c1cc(C(F)(F)F)cc(C(F)(F)F)c1,-1.8
3,Cc1cc(CN)cc(C)c1NC(=O)c1ccc(-c2cc(Cl)ccc2Cl)o1,-0.362
4,CCCCc1nc(C)c(CC(=S)N(C)C)c(=O)n1Cc1ccc(-c2ccccc2-c2nn[nH]n2)cc1,11.8
5,CC(=O)N1CCN([C@H]2CCN(C(=O)N(C)[C@H](C)c3cc(C(F)(F)F)cc(C(F)(F)F)c3)[C@@H](c3ccc(F)cc3C)C2)CC1,-1.84
6,CC1(C)SC2C(NC(=O)[C@H](C(=O)O)c3ccsc3)C(=O)N2C1C(=O)O (some centres undefined),8.45
7,COc1c(N2CC3CCCNC3C2)c(F)cc2c(=O)c(C(=O)O)cn(C3CC3)c12 (centres undefined),8.74
8,COc1cc(N2CCN(C(C)=O)CC2)ccc1Nc1ncc(Cl)c(Nc2ccc(N3CCN(C(C)=O)CC3)cc2OC)n1,-17.4
9,CO[C@@H]1[C@@H](O[C@H]2O[C@@H](C)[C@H](O[C@@H]3C[C@](C)(O)[C@H](O)[C@@H](C)O3)[C@@H](N(C)C)[C@@H]2O)[C@@H](CC=O)C[C@@H](C)[C@@H](O[C@H]2CC[C@H](N(C)C)[C@H](C)O2)/C=C/C=C/C[C@@H](C)OC(=O)C[C@H]1O,0.0359
10,Cc1ccn(-c2cc(Cl)ccc2[C@@H](Oc2cc(-c3ccc(C[C@H](N)C(=O)O)cc3)nc(N)n2)C(F)(F)F)n1,18.2

# Tested on: CAOV3
# Assay: as above
# Details: Gynecologic cancer cell panel viability, ATPlite luminescence, 48 h; series mostly up to 57.5 µM; activity change, negative = cytotoxicity: at the top concentration
# Procedure, shortened: as §1
Structure (SMILES),"activity change, negative = cytotoxicity",Potency
CN[C@@H]1[C@@H](O)[C@@H](O[C@@H]2[C@@H](O)[C@H](O[C@H]3O[C@@H]([C@@H](C)NC)CC[C@H]3N)[C@@H](N)C[C@H]2N)OC[C@]1(C)O,26.1%,–
C[N+]1(C)[C@@H]2CC[C@H]1CC(OC(=O)C(O)c1ccccc1)C2 (some centres undefined),9.6%,–
CCNC(=O)[C@@H]1CCCN1C(=O)[C@H](CCCN=C(N)N)NC(=O)[C@H](CC(C)C)NC(=O)[C@@H](CC(C)C)NC(=O)[C@H](Cc1ccc(O)cc1)NC(=O)[C@H](CO)NC(=O)[C@H](Cc1c[nH]c2ccccc12)NC(=O)[C@H](Cc1cnc[nH]1)NC(=O)[C@@H]1CCC(=O)N1,12.8% [at 25.3 µM],–
CC(CCC1(O)OC2CC3C4CC=C5CC(O[C@@H]6O[C@H](CO)[C@@H](O[C@@H]7O[C@H](CO)[C@@H](O)[C@H](O)[C@H]7O)[C@H](O)[C@H]6O[C@@H]6O[C@@H](C)[C@H](O)[C@@H](O)[C@H]6O)CCC5(C)C4CCC3(C)C2C1C)CO[C@@H]1O[C@H](CO)[C@@H](O)[C@H](O)[C@H]1O (some centres undefined),-3.93% [at 11.6 µM],–
CN([C@H]1c2cc(OCCCC(F)(F)F)ccc2OC(C)(C)[C@@H]1O)S(C)(=O)=O,6.03%,–
Cn1c(NC[C@@H](N)Cc2ccccc2)nc(-c2ccncc2)c(-c2ccc3ccccc3c2)c1=O,-4.28%,–
CCCCC(=O)N(Cc1ccc(-c2ccccc2-c2nn[nH]n2)cc1)C(C(=O)O)C(C)C (centres undefined),-16%,–
COc1ccc(NS(=O)(=O)c2sc3ccc(Cl)cc3c2C)cc1N1CCNCC1,-4.07%,–
CCCCc1nc(Cl)c(CO)n1Cc1ccc(-c2ccccc2-c2nnn[nH]2)cc1,8.23%,–
CCC(=O)c1cc(-c2ccc(Cl)cc2)n(-c2ccc(S(N)(=O)=O)cc2)c1C,1.65%,–
Cc1nnsc1C(=O)Nc1ccc(-n2nc(C(F)(F)F)cc2C(F)(F)F)cc1,3.65%,–
Cc1cc(C)c(NC(=O)N(Cc2ccc3c(c2)Cc2ccccc2-3)C2CCCCCC2)c(C)c1,-7.41%,–
Fc1ccccc1CNCc1ccc(-c2ccnc3[nH]ccc23)cc1,-0.693%,–
CN(Cc1ccc(C(=O)O)cc1)c1ccc(OCc2c(-c3c(Cl)cccc3Cl)noc2C2CC2)nc1C(F)(F)F,8.55%,–
Cc1nc(C)c2c(n1)N(Cc1ccc(-c3ccccc3-c3nn[nH]n3)cc1)C(=O)CC2,0.459%,–
N#C[C@@H]1C[C@@H]2C[C@@H]2N1C(=O)[C@@H](N)C12CC3CC(CC(O)(C3)C1)C2,-13%,–
CS(=O)(=O)c1ccc(-c2cn3ccccc3n2)cc1,–,10 µM (active)
CCCCOc1ccc(-c2cncc(C(=O)NCc3cccnc3N3CCOCC3)c2)cc1Cl,-6.04%,–
CC[C@H]1OC(=O)[C@H](C)[C@@H](O[C@H]2C[C@@](C)(OC)[C@@H](O)[C@H](C)O2)[C@H](C)[C@@H](O[C@@H]2O[C@H](C)C[C@H](N(C)C)[C@H]2O)[C@](C)(O)C[C@@H](C)/C(=N/OCOCCOC)[C@H](C)[C@@H](O)[C@]1(C)O,-6.46%,–
C[C@@H](O[C@H]1OCCN(Cc2n[nH]nc2CN(C)C)[C@H]1c1ccc(F)cc1)c1cc(C(F)(F)F)cc(C(F)(F)F)c1,-6.04%,–
Cc1cc(CN)cc(C)c1NC(=O)c1ccc(-c2cc(Cl)ccc2Cl)o1,-14.6%,–
CCCCc1nc(C)c(CC(=S)N(C)C)c(=O)n1Cc1ccc(-c2ccccc2-c2nn[nH]n2)cc1,9.86%,–
CC(=O)N1CCN([C@H]2CCN(C(=O)N(C)[C@H](C)c3cc(C(F)(F)F)cc(C(F)(F)F)c3)[C@@H](c3ccc(F)cc3C)C2)CC1,-1.62%,–
CC1(C)SC2C(NC(=O)[C@H](C(=O)O)c3ccsc3)C(=O)N2C1C(=O)O (some centres undefined),13.9%,–
COc1c(N2CC3CCCNC3C2)c(F)cc2c(=O)c(C(=O)O)cn(C3CC3)c12 (centres undefined),-3.4%,–
CN(CC(=O)N(Cc1ccc(C2CCCCC2)cc1)c1ccc(C(=O)O)cc1)S(=O)(=O)c1c(F)c(F)c(F)c(F)c1F,–,25.1 µM (active)
CO[C@@H]1[C@@H](O[C@H]2O[C@@H](C)[C@H](O[C@@H]3C[C@](C)(O)[C@H](O)[C@@H](C)O3)[C@@H](N(C)C)[C@@H]2O)[C@@H](CC=O)C[C@@H](C)[C@@H](O[C@H]2CC[C@H](N(C)C)[C@H](C)O2)/C=C/C=C/C[C@@H](C)OC(=O)C[C@H]1O,-3.52%,–
CC1OC2O[C@H]3[C@@H](OCC(O)[C@H]3O)OC(=O)C34CCC(C)(C)CC3C3=CCC5C6(C)CC(O)C(OC7OC(CO)C(O)C(O)C7O[C@@H]7OC[C@H](OC(=O)CC(C)(O)CC(=O)OC1C(OC1OCC(O)C(O)C1O)C2O)[C@@H](O)[C@H]7O)C(C)(CO)C6CCC5(C)C3(C)CC4 (some centres undefined),-18.9% [at 25.3 µM],–
Cc1ccn(-c2cc(Cl)ccc2[C@@H](Oc2cc(-c3ccc(C[C@H](N)C(=O)O)cc3)nc(N)n2)C(F)(F)F)n1,-4.08%,–
